Test results as given in the supplement of paper PMC12645437, “Orthogonal IMiD-Degron Pairs Induce Selective Protein Degradation in Cells” (ACS Chemical Biology, 2025).
Whole data set: some 8,300 sequences, median “log2 fold change of degron read counts, EGFP-low vs EGFP+ sorted cells (limma voom), compound-induced degradation” near -1.1, cut for the highest 2% near 3.2. Shown is part of a subset that was picked to be rich in the highest values.

Molecular target: T1, CRBN, Q96SW2
T1 chain: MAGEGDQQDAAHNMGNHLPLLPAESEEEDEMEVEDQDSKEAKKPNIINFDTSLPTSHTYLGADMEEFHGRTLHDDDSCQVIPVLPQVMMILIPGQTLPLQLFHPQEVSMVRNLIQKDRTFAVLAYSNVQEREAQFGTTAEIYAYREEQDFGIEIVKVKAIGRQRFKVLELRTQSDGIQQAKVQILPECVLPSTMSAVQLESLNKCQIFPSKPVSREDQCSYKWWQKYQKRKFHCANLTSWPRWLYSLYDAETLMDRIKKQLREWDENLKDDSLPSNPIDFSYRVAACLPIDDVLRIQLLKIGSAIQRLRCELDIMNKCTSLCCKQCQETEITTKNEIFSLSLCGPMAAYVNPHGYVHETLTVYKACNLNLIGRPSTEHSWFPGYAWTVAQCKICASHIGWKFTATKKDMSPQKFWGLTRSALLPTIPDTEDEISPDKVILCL
Test: log2 fold change of degron read counts, EGFP-low vs EGFP+ sorted cells (limma voom), compound-induced degradation; higher = more compound-induced degradation of the degron-EGFP fusion; degrons are variants of IKZF1/3 zinc finger 2; compound dose not given here
Conditions: Jurkat, 18 h

[1] = compound: compound 19 (5-tert-butyl-thalidomide)
[2] = compound: compound 22 (5-morpholino-thalidomide)
[3] = compound: compound 33 (diphenyl IMiD analogue)
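Further: pooled lentiviral library of zinc finger degron-EGFP fusions in mCherry-positive Jurkat cells, FACS-sorted after compound exposure, with degron abundance counted by next-generation sequencing.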

B1: 46L_47R_49P_50I_52G_53F_54D_55C_67L_, Q9UKT9 (peptide)
chain: LRCPICGFDCTQKGNLLRHIKL
log2 fold change of degron read counts [1]: -1.49 | log2 fold change of degron read counts [2]: -1.07 | log2 fold change of degron read counts [3]: 0.189 | log2 fold change of degron read counts (compound: thalidomide): 0.67

B2: 46L_47R_49N_50Q_52G_53F_54A_55C_67L_, Q9UKT9 (peptide)
chain: LRCNQCGFACTQKGNLLRHIKL
log2 fold change of degron read counts [1]: -1.46 | log2 fold change of degron read counts [2]: -1.7 | log2 fold change of degron read counts [3]: -0.712 | log2 fold change of degron read counts (compound: thalidomide): -0.94

B3: 46F_47W_49D_50Q_52G_53A_54Q_55F_67L_, Q9UKT9 (peptide)
chain: FWCDQCGAQFTQKGNLLRHIKL
log2 fold change of degron read counts [1]: 0.249 | log2 fold change of degron read counts [2]: 2.32 | log2 fold change of degron read counts [3]: -0.8 | log2 fold change of degron read counts (compound: thalidomide): -1.65

B4: 46F_47C_49E_50I_52G_53H_54V_55F_67L_, Q9UKT9 (peptide)
chain: FCCEICGHVFTQKGNLLRHIKL
log2 fold change of degron read counts [1]: -2.85 | log2 fold change of degron read counts [2]: -3.23 | log2 fold change of degron read counts [3]: -2.09 | log2 fold change of degron read counts (compound: thalidomide): -2.16

B5: 46F_47T_49P_50I_52G_53A_54A_55F_67L_, Q9UKT9 (peptide)
chain: FTCPICGAAFTQKGNLLRHIKL
log2 fold change of degron read counts [1]: 2.48 | log2 fold change of degron read counts [2]: 2.97 | log2 fold change of degron read counts [3]: 2.48 | log2 fold change of degron read counts (compound: thalidomide): 2.67

B6: 46F_47A_49P_50I_52G_53A_54A_55F_67L_, Q9UKT9 (peptide)
chain: FACPICGAAFTQKGNLLRHIKL
log2 fold change of degron read counts [1]: 3.73 | log2 fold change of degron read counts [2]: 2.93 | log2 fold change of degron read counts [3]: 1.69 | log2 fold change of degron read counts (compound: thalidomide): 1.69

B7: 46F_47L_49P_50I_52G_53A_54A_55F_67L_, Q9UKT9 (peptide)
chain: FLCPICGAAFTQKGNLLRHIKL
log2 fold change of degron read counts [1]: 1.31 | log2 fold change of degron read counts [2]: 0.494 | log2 fold change of degron read counts [3]: 1.82 | log2 fold change of degron read counts (compound: thalidomide): 1.59

B8: 46F_47D_49P_50I_52G_53A_54A_55F_67L_, Q9UKT9 (peptide)
chain: FDCPICGAAFTQKGNLLRHIKL
log2 fold change of degron read counts [1]: 2.39 | log2 fold change of degron read counts [2]: 0.645 | log2 fold change of degron read counts [3]: 1.79 | log2 fold change of degron read counts (compound: thalidomide): 2.2

B9: 46F_47M_49P_50I_52G_53A_54A_55F_67L_, Q9UKT9 (peptide)
chain: FMCPICGAAFTQKGNLLRHIKL
log2 fold change of degron read counts [1]: 2.31 | log2 fold change of degron read counts [2]: 2.47 | log2 fold change of degron read counts [3]: 2.94 | log2 fold change of degron read counts (compound: thalidomide): 2.32

B10: 46F_47C_49P_50I_52G_53A_54A_55F_67L_, Q9UKT9 (peptide)
chain: FCCPICGAAFTQKGNLLRHIKL
log2 fold change of degron read counts [1]: 3.34 | log2 fold change of degron read counts [2]: 2.84 | log2 fold change of degron read counts [3]: 2.48 | log2 fold change of degron read counts (compound: thalidomide): 2.21

B11: 46F_47I_49N_50V_52G_53A_54I_55F_67L_, Q9UKT9 (peptide)
chain: FICNVCGAIFTQKGNLLRHIKL
log2 fold change of degron read counts [1]: -2.95 | log2 fold change of degron read counts [2]: -2.03 | log2 fold change of degron read counts [3]: 0.29 | log2 fold change of degron read counts (compound: thalidomide): -1.36

B12: 46F_47V_49N_50Q_52G_53R_54V_55F_67L_, Q9UKT9 (peptide)
chain: FVCNQCGRVFTQKGNLLRHIKL
log2 fold change of degron read counts [1]: -2.6 | log2 fold change of degron read counts [2]: -2.87 | log2 fold change of degron read counts [3]: -2.56 | log2 fold change of degron read counts (compound: thalidomide): -2.9

B13: 46F_47L_49D_50V_52G_53A_54G_55F_67L_, Q9UKT9 (peptide)
chain: FLCDVCGAGFTQKGNLLRHIKL
log2 fold change of degron read counts [1]: -0.0363 | log2 fold change of degron read counts [2]: -1.56 | log2 fold change of degron read counts [3]: -0.558 | log2 fold change of degron read counts (compound: thalidomide): -1.42

B14: 46F_47M_49D_50I_52G_53A_54Q_55F_67L_, Q9UKT9 (peptide)
chain: FMCDICGAQFTQKGNLLRHIKL
log2 fold change of degron read counts [1]: -1.1 | log2 fold change of degron read counts [2]: -0.152 | log2 fold change of degron read counts [3]: 2.21 | log2 fold change of degron read counts (compound: thalidomide): -0.153

B15: 46F_47N_49N_50Q_52G_53R_54F_55F_67L_, Q9UKT9 (peptide)
chain: FNCNQCGRFFTQKGNLLRHIKL
log2 fold change of degron read counts [1]: -1.77 | log2 fold change of degron read counts [2]: -2.76 | log2 fold change of degron read counts [3]: -1.9 | log2 fold change of degron read counts (compound: thalidomide): -1.6

B16: 46F_47R_49P_50I_52G_53H_54I_55F_67L_, Q9UKT9 (peptide)
chain: FRCPICGHIFTQKGNLLRHIKL
log2 fold change of degron read counts [1]: -2.22 | log2 fold change of degron read counts [2]: -2.81 | log2 fold change of degron read counts [3]: -1.62 | log2 fold change of degron read counts (compound: thalidomide): -1.42

B17: 46F_47L_49E_50I_52G_53H_54Q_55F_67L_, Q9UKT9 (peptide)
chain: FLCEICGHQFTQKGNLLRHIKL
log2 fold change of degron read counts [1]: -3.24 | log2 fold change of degron read counts [2]: -3.62 | log2 fold change of degron read counts [3]: -3.53 | log2 fold change of degron read counts (compound: thalidomide): -2.18

B18: 46L_47K_49P_50I_52G_53F_54D_55C_67L_, Q9UKT9 (peptide)
chain: LKCPICGFDCTQKGNLLRHIKL
log2 fold change of degron read counts [1]: -1.99 | log2 fold change of degron read counts [2]: -1.82 | log2 fold change of degron read counts [3]: -1.08 | log2 fold change of degron read counts (compound: thalidomide): -0.789

B19: 46F_47G_49E_50I_52G_53H_54G_55F_67L_, Q9UKT9 (peptide)
chain: FGCEICGHGFTQKGNLLRHIKL
log2 fold change of degron read counts [1]: -2.33 | log2 fold change of degron read counts [2]: -2.62 | log2 fold change of degron read counts [3]: -2.89 | log2 fold change of degron read counts (compound: thalidomide): -2.42

B20: 46F_47L_49P_50I_52G_53R_54F_55F_67L_, Q9UKT9 (peptide)
chain: FLCPICGRFFTQKGNLLRHIKL
log2 fold change of degron read counts [1]: -1.24 | log2 fold change of degron read counts [2]: -1.32 | log2 fold change of degron read counts [3]: 0.143 | log2 fold change of degron read counts (compound: thalidomide): 0.16

B21: 46F_47M_49P_50I_52G_53A_54S_55F_67L_, Q9UKT9 (peptide)
chain: FMCPICGASFTQKGNLLRHIKL
log2 fold change of degron read counts [1]: 1.54 | log2 fold change of degron read counts [2]: 2.45 | log2 fold change of degron read counts [3]: 2.91 | log2 fold change of degron read counts (compound: thalidomide): 2.41

B22: 46F_47E_49N_50I_52G_53A_54S_55F_67L_, Q9UKT9 (peptide)
chain: FECNICGASFTQKGNLLRHIKL
log2 fold change of degron read counts [1]: -0.173 | log2 fold change of degron read counts [2]: -1.42 | log2 fold change of degron read counts [3]: 0.849 | log2 fold change of degron read counts (compound: thalidomide): 1.86

B23: 46F_47A_49P_50I_52G_53A_54S_55F_67L_, Q9UKT9 (peptide)
chain: FACPICGASFTQKGNLLRHIKL
log2 fold change of degron read counts [1]: 3.73 | log2 fold change of degron read counts [2]: 2.44 | log2 fold change of degron read counts [3]: 1.48 | log2 fold change of degron read counts (compound: thalidomide): 1.61

B24: 46F_47C_49P_50I_52G_53A_54S_55F_67L_, Q9UKT9 (peptide)
chain: FCCPICGASFTQKGNLLRHIKL
log2 fold change of degron read counts [1]: 3.32 | log2 fold change of degron read counts [2]: 2.71 | log2 fold change of degron read counts [3]: 2.44 | log2 fold change of degron read counts (compound: thalidomide): 2.37

B25: 46F_47V_49P_50I_52G_53A_54S_55F_67L_, Q9UKT9 (peptide)
chain: FVCPICGASFTQKGNLLRHIKL
log2 fold change of degron read counts [1]: 0.995 | log2 fold change of degron read counts [2]: 2.78 | log2 fold change of degron read counts [3]: 2.19 | log2 fold change of degron read counts (compound: thalidomide): 3.08

B26: 46F_47R_49P_50I_52G_53A_54S_55F_67L_, Q9UKT9 (peptide)
chain: FRCPICGASFTQKGNLLRHIKL
log2 fold change of degron read counts [1]: 1.96 | log2 fold change of degron read counts [2]: 1.71 | log2 fold change of degron read counts [3]: 1.79 | log2 fold change of degron read counts (compound: thalidomide): 1.78

B27: 46F_47I_49P_50I_52G_53A_54S_55F_67L_, Q9UKT9 (peptide)
chain: FICPICGASFTQKGNLLRHIKL
log2 fold change of degron read counts [1]: -0.0282 | log2 fold change of degron read counts [2]: 2.87 | log2 fold change of degron read counts [3]: 1.99 | log2 fold change of degron read counts (compound: thalidomide): 2.6

B28: 46F_47C_49N_50I_52G_53A_54S_55F_67L_, Q9UKT9 (peptide)
chain: FCCNICGASFTQKGNLLRHIKL
log2 fold change of degron read counts [1]: 1.56 | log2 fold change of degron read counts [2]: 1.91 | log2 fold change of degron read counts [3]: 1.76 | log2 fold change of degron read counts (compound: thalidomide): 1.41

B29: 46F_47E_49P_50I_52G_53A_54S_55F_67L_, Q9UKT9 (peptide)
chain: FECPICGASFTQKGNLLRHIKL
log2 fold change of degron read counts [1]: 2.15 | log2 fold change of degron read counts [2]: -0.116 | log2 fold change of degron read counts [3]: 2.38 | log2 fold change of degron read counts (compound: thalidomide): 3.32

B30: 46F_47S_49P_50I_52G_53A_54S_55F_67L_, Q9UKT9 (peptide)
chain: FSCPICGASFTQKGNLLRHIKL
log2 fold change of degron read counts [1]: 3.35 | log2 fold change of degron read counts [2]: 2.78 | log2 fold change of degron read counts [3]: 2.17 | log2 fold change of degron read counts (compound: thalidomide): 2.01
